# Reference: ChEMBL document CHEMBL3988442, “University of Dundee, Small-Polar-MMV Screening Library” (2021)
# For some assays here: Potency and affinity values are given separately.
# Experiments:
# Design in all cases: scale not given: direction of the effect not stated beside the values
# [1] = target: Protein translocase subunit SecA (Escherichia coli (strain K12)) (UniProt P10408); assay: Assay to Identify E. coli SecA ATPase Inhibitors; assay type: functional; settings: 30 µM
# [2] = target: T1, Ubiquitin-activating enzyme e1, putative (Leishmania donovani (strain BPK282A1)) (UniProt E9BSI1); assay: Leishmania donovani Ubiquitin Activating Enzyme (LdE1); assay type: functional; settings: 30 µM
# T1 sequence (whole entry): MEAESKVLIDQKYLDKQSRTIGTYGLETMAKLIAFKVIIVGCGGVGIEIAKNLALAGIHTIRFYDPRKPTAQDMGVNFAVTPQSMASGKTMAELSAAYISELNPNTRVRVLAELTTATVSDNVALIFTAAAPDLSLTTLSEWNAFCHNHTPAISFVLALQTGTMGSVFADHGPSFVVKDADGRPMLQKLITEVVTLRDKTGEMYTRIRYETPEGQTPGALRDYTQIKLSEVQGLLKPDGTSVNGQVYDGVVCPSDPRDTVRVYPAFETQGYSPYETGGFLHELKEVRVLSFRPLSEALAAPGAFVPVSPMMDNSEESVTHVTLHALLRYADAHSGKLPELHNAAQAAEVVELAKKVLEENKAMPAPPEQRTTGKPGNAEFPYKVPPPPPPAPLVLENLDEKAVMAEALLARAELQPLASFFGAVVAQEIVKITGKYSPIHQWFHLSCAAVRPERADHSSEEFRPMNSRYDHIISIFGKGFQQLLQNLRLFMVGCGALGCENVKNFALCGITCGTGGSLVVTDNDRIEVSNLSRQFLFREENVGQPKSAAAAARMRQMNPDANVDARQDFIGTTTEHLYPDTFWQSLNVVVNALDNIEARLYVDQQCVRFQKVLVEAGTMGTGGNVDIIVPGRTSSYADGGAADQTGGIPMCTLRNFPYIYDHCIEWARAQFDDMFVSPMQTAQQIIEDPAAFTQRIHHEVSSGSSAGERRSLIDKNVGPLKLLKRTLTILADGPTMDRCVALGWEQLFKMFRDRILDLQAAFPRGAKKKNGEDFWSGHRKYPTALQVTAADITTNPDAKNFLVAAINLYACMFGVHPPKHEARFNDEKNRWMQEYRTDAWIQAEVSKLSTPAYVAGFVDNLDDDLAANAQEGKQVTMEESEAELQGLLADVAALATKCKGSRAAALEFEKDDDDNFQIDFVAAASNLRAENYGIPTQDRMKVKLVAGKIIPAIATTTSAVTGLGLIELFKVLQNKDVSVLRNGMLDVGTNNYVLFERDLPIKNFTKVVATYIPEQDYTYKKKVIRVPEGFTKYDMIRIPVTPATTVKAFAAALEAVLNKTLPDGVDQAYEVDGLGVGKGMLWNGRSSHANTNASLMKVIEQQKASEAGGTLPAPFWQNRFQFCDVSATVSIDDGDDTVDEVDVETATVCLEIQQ
# [3] = target: AMP-activated protein kinase, AMPK (Homo sapiens) (UniProt P54646+O43741+P54619+Q9UGJ0+Q9Y478+Q13131+Q9UGI9); assay: AMP-dependent Kinase enzyme assay. An in vitro enzyme assay that detects ADP turnover that is directly proportional to AMPK activity. This uses naive AMPK that is activated during the assay with MK-8722; assay type: functional; settings: 30 µM
# [4] = target: Sialic acid-binding Ig-like lectin 9 (Homo sapiens) (UniProt Q9Y336); assay: Hs-Siglec9 ALPHAscreen SOP 20170721; settings: 10 µM
# Chain of Sialic acid-binding Ig-like lectin 9 (Homo sapiens) (Q9Y336 whole entry): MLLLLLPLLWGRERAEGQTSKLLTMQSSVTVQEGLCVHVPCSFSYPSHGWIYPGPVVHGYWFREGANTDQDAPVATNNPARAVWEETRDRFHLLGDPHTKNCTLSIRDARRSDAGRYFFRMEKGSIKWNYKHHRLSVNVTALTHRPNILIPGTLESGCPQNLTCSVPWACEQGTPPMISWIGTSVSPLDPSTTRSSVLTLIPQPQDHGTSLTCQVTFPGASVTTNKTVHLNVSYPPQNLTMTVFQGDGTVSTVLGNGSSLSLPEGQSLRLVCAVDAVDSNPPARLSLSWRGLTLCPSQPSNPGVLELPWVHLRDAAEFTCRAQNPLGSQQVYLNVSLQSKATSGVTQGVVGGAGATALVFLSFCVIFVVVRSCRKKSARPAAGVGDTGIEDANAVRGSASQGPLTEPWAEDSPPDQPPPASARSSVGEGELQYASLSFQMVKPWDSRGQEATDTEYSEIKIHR
# [5] = tested on: Trypanosoma cruzi; assay: Trypanosoma cruzi phosphomannomutase and mannose-1-phosphate guanylyltransferase assay; assay type: functional; settings: 10 µM
# [6] = target: T2, Arginase-2, mitochondrial (Homo sapiens) (UniProt P78540); assay: in vitro enzyme assay to detect the production of urea directly proportional to the activity of Arginase II; assay type: functional; settings: 33.3 µM; also: in the data most compounds retested in dose-response had high values
# T2 sequence (whole entry): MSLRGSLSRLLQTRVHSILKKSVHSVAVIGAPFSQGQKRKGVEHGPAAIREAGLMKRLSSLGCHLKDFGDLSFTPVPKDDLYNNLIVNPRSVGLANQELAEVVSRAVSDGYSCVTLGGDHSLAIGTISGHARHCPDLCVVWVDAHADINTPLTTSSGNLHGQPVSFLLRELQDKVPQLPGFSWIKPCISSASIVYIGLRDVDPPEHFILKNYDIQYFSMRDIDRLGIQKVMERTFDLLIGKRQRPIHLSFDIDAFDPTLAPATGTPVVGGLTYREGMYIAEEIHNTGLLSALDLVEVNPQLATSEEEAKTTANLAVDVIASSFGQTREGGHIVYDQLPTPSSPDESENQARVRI
# [7] = target: T3, Proteasome subunit beta (Trypanosoma cruzi) (UniProt O96673); assay: Trypanosoma cruzi proteasome chymotrypsin-like activity (TcProtChymo) assay.; also: in the data most compounds retested in dose-response had high values; assay type: functional; settings: 9.37 µM
# T3 sequence (whole entry): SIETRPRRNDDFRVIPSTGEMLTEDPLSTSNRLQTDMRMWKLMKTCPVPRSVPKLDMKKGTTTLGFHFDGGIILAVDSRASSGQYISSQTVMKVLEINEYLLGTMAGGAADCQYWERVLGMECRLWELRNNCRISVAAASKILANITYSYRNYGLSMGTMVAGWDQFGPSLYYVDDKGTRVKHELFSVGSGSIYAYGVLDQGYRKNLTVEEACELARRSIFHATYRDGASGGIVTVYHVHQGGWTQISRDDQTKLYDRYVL
# [8] = species on record: Homo sapiens; assay: To identify inhibition of the IFN signalling (Jak-Stat) pathway via expression of an eGFP reporter gene under the control of an IFN-stimulated response element (ISRE) containing MxA promoter.; assay type: functional; settings: 30 µM
# [9] = target: T4, Tyrosyl-tRNA synthetase, putative (Trypanosoma cruzi (strain CL Brener)) (UniProt Q4DSP6); assay: Trypanosoma cruzi tyrosyl tRNA synthetase (TcYRS) _High Tyrosine SOP; assay type: functional; settings: 30 µM; also: in the data most compounds retested in dose-response had high values
# T4 sequence (whole entry): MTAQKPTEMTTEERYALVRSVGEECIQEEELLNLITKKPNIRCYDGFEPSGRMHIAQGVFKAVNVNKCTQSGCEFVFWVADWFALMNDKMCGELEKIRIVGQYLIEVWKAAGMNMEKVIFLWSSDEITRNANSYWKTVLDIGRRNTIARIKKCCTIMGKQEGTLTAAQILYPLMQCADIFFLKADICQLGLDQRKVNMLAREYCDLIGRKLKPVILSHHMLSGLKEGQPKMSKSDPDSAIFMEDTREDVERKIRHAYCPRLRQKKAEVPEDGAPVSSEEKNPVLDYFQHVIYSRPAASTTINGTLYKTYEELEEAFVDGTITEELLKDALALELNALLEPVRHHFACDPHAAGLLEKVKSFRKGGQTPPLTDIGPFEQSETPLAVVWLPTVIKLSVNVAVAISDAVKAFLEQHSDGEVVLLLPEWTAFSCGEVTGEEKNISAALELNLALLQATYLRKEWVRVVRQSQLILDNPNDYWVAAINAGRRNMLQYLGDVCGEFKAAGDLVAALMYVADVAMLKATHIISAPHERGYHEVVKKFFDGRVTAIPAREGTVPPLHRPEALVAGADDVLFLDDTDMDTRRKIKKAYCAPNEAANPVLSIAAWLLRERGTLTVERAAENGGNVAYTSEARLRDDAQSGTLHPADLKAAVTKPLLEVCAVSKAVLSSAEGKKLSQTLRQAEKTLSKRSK
# [10] = target: T4, Tyrosyl-tRNA synthetase, putative (Trypanosoma cruzi (strain CL Brener)); assay: Trypanosoma cruzi tyrosyl tRNA synthetase (TcYRS) SOP; assay type: functional; settings: 30 µM
# [11] = target: Chromo domain-containing protein 1 (Saccharomyces cerevisiae (strain ATCC 204508 / S288c) (Baker's yeast)) (UniProt P32657); assay: ScCHD-1 Enzyme Inhibition Assay; assay type: functional; settings: 30 µM; also: in the data most compounds retested in dose-response had high values
# Chain of Chromo domain-containing protein 1 (Saccharomyces cerevisiae (strain ATCC 204508 / S288c) (Baker's yeast)) (P32657 whole entry, the tested form may be a part): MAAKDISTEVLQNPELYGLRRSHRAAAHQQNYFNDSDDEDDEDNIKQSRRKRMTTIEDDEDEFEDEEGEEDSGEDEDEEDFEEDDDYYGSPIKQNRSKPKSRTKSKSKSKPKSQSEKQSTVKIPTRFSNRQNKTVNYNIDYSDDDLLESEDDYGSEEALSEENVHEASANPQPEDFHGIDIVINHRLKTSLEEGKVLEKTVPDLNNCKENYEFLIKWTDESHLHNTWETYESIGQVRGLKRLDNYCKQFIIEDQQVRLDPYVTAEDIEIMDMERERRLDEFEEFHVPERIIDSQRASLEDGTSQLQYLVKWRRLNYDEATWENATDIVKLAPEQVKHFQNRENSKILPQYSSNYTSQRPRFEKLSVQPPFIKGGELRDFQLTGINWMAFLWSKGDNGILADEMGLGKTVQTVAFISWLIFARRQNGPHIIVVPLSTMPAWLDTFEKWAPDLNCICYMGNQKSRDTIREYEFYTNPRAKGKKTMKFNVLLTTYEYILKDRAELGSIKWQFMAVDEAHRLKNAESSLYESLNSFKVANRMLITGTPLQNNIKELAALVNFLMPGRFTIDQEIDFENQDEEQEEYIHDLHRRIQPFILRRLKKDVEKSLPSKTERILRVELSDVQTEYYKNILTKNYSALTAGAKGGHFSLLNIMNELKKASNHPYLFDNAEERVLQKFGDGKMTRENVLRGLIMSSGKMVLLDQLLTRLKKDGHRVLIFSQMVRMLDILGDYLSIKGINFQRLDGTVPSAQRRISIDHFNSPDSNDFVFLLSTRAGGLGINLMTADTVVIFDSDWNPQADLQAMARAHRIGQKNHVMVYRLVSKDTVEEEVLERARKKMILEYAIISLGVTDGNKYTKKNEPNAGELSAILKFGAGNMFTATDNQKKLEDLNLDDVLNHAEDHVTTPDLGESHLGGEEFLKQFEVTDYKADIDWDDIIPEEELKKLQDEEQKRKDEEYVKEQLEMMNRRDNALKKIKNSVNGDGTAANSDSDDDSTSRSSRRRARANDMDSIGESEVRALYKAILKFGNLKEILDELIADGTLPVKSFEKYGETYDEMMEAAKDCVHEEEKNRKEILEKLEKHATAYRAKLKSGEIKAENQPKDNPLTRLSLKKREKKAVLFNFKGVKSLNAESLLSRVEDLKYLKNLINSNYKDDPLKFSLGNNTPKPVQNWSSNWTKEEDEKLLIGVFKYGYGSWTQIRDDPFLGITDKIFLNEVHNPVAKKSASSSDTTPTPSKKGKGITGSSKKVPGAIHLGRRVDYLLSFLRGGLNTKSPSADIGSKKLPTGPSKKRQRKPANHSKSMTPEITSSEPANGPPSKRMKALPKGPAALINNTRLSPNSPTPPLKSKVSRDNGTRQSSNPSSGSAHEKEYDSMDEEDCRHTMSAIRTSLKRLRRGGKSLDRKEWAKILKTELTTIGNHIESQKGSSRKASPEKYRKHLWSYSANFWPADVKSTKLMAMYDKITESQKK
# Chain of Protein translocase subunit SecA (Escherichia coli (strain K12)) (P10408 whole entry): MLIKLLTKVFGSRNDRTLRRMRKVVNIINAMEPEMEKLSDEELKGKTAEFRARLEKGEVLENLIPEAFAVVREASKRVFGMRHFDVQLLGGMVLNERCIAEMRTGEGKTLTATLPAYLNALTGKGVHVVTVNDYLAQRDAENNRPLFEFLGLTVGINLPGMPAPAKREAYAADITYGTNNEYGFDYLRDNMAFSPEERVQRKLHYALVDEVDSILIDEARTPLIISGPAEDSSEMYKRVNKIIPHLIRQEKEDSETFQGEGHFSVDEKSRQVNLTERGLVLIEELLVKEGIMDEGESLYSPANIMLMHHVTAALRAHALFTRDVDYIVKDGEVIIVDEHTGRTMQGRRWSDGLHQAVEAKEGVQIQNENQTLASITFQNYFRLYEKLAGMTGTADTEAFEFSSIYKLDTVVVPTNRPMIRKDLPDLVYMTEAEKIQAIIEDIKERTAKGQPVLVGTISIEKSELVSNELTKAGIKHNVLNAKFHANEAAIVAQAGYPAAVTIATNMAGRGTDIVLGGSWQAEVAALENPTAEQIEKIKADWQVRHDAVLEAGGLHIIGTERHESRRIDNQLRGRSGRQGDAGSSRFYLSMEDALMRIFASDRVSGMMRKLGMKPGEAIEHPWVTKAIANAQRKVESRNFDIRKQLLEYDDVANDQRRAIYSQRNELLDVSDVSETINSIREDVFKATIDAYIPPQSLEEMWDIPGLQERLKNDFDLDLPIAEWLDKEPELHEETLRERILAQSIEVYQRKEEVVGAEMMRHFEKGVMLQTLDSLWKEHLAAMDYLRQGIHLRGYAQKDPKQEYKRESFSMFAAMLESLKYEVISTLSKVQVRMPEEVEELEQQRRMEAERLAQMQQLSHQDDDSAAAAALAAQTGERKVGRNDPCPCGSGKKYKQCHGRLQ
Structure (SMILES),Percent Effect [1] [%],Percent Effect [2] [%],Percent Effect [3] [%],Percent Effect [4] [%],Percent Effect [5] [%],Percent Effect [6] [%],Percent Effect [7] [%],Percent Effect [8] [%],Percent Effect [9] [%],Percent Effect [10] [%],Percent Effect [11] [%]
Cc1nn(C)c2c(N3CCN(C(=O)c4ccccc4)CC3)ncnc12,1.93,9.33,2.69,-1.85,-6.68,-10.4,12,12.3,8.47,12.8,-10.3
CCC(C)NC(=O)NCCCn1nc2ccccn2c1=O (stereo unspecified),-2.08,13.5,-4.74,-3.56,7.08,-3.61,16.4,-114,1.48,18.5,-14.5
Cc1cccc2[nH]c(C3CCN(C(=O)c4ccnn4C)CC3)nc12,-4.98,7.79,3.06,3.85,-4.62,-23.4,15.1,2.04,9.68,13.6,-3.54
CCc1nc2n(n1)CC(NCc1noc(-c3ccccc3)n1)CC2 (stereo unspecified),-5.91,5.26,-5.76,10.4,9.06,2.52,-2.28,-13.2,3.45,16.1,-6.43
Cc1noc([C@H]2C[C@@H]3CCN(CC4CC4)C[C@H]3O2)n1,-4.27,7.79,4.66,0.715,-1.48,-0.645,3.13,4.2,-1.06,3.85,-3.28
OCCN1CCN(Cc2coc(-c3ccc(Cl)cc3)n2)CC1,-2.69,-2.6,3.9,4.43,3,4.27,1.35,-6.89,0,7.32,-3.24
Nc1nc(C2CCN(C(=O)c3cscn3)CC2)cs1,-2.59,10.7,8.2,-2.11,-3.15,-3.03,3.96,18.2,3.19,11.5,-5.08
Cc1cnn(CC2CCCCN2C(=O)c2ccc3[nH]nnc3c2)c1 (stereo unspecified),-3.72,13,5.5,1.47,-2.25,2.32,14.3,22.2,6.67,9.41,-11.2
CCc1nc(C)c([C@H]2CN(C)C[C@@H]2C(=O)Nc2ccc(OC)cc2)[nH]1,-5.53,5.41,-1.46,2.65,1.16,-2.86,8.28,1.5,8.99,12.2,-4.67
Cc1cnc2n(c1=O)CC(C(=O)Nc1ccccc1Cl)CS2 (stereo unspecified),-2.2,-2.74,-2.72,0.622,-2.94,-1.36,5.68,-7.02,1.07,0,-1.89
Cc1ccc(C)c(-c2csc(N)c2C#N)c1,-2.81,-1.33,-2.97,7.24,0.589,-10,4.99,14.2,-12.7,-12.8,2.05
Cc1nn(C)c(C)c1C1COCCN1c1ncnc2sccc12 (stereo unspecified),-2.31,-2.67,-0.892,-4.05,-0.487,-2.08,10.1,31.3,1.64,3.7,-1.49
Cn1cc(CN2C[C@@H]3COC[C@]3(COc3ccc(C#N)cn3)C2)cn1,-0.614,5.48,-2.34,6.07,-1.98,1.2,11.4,13.4,8.33,11.1,-0.913
CC(C)(C)c1cnc(CN2CCC(c3ccnn3CCO)CC2)o1,-2.61,2.53,7.52,9.51,7.46,-3.42,-3.69,20.2,3.45,11.4,-1.55
CC(C)CC(=O)N1CC[C@@H]2[C@H](CC1)N(S(C)(=O)=O)CCS2(=O)=O,-4.61,18.9,-5.46,-1.46,5.66,25.8,14.1,6.42,5.94,13.4,-6.08
COc1cnc(N2CCC(Oc3ccccc3OC)(C(=O)O)CC2)nc1,-5.13,11,0.422,4.04,0.595,-2,8.99,-4.79,5.21,8.64,-4.67
